Source: PubChem BioAssay (NCATS)
Results filed as inconclusive are left out. Calls of active or inactive are those of the source. Calls follow the shape of the dose curve; as a rule, active = well fitted activation curve with a large enough effect; inconclusive = small, poorly fitted or top-dose-only effect; inactive = no such curve, though single readings can be large or run the other way.

The compounds below were run against Cellular tumor antigen p53 (Homo sapiens) (UniProt P04637) (assay: Primary qHTS for small molecule compounds that upregulate eGFP-tagged delta133p53alpha (in N-terminal) cells. (AID 2060322;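 also: series mostly up to about 56 µM; 0% = DMSO vehicle and 100% = reference activator; nearly all actives have a fitted effect of over 75% in size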)). Conditions: NCI-H358 eGFP-delta133p53alpha fluorescence, 24 h; activation: hits give high values.
Outline: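 NCI-H358 cells pre-induced 24 h with 10 ng/ml doxycycline to express N-terminal eGFP-delta133p53alpha, then dosed 24 h at 37C without doxycycline; fixed, Hoechst-stained, GFP intensity by laser scanning cytometry, normalized to DMSO (0%) and 57.5 uM 5-azacytidine (100%).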

Chain of Cellular tumor antigen p53 (Homo sapiens) (P04637 whole entry, looked up): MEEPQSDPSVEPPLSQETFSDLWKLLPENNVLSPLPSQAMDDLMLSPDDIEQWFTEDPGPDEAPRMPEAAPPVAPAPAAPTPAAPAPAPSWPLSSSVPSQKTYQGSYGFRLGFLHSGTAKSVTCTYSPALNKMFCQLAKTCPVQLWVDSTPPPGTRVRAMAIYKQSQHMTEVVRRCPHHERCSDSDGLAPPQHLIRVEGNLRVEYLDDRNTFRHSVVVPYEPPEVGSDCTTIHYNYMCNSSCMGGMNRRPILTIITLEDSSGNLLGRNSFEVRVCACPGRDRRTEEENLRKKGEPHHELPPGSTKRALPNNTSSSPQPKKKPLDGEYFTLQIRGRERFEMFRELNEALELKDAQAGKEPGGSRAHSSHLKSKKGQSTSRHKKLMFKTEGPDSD

Structure (SMILES)	activation
CC(Cc1ccccc1)NCCCCl (stereo not given)	-27.6% (inactive)
FC(F)(F)c1cccc(C2=CCN(CCc3ccc4ccccc4c3)CC2)c1	-5.08% (inactive)
O=C(N/N=C/c1ccc([N+](=O)[O-])o1)c1cc([N+](=O)[O-])cc([N+](=O)[O-])c1O	-6.21% (inactive)
CC#C[C@]1(O)CC[C@H]2[C@@H]3C[C@H](C)C4=CC(=O)CC[C@]4(C)[C@H]3CC[C@@]21C	-4.18% (inactive)
COC(=O)C(Cl)C(=O)OC	-13.4% (inactive)
CC(C)N[C@@H]1CCn2c(=O)[nH]c3cccc(c32)[C@@H]1O	13.7% (inactive)
C=C[C@@H]1CN2CCC1C[C@H]2[C@H](O)c1ccnc2ccccc12 (stereo not given in full)	-4.83% (inactive)
CC1Sc2c(C(=O)O)c(=O)c3cc(F)c(N4CCNCC4)cc3n21 (stereo not given)	-8.47% (inactive)
COc1cccc2c1[C@]13CCN(CC4CC4)[C@H](C2)[C@]1(OC)CCC(=O)C3	-12% (inactive)
C[C@]12CC[C@H]3[C@@H](CC=C4C[C@@H](O)CC[C@@]43C)[C@@H]1CC[C@@H]2O	-16.7% (inactive)
CC1(C)CC/C(=C/c2ccc(Cl)cc2)C1(O)Cn1cncn1 (stereo not given)	2.51% (inactive)
C=CCC1([C@H](C)CCC)C(=O)NC(=O)NC1=O	7.34% (inactive)
CO/C=C(/C(=O)OC)c1ccccc1Oc1cc(Oc2ccccc2C#N)ncn1	-36.8% (inactive)
COc1ccc(C(c2ccc(OC)cc2)C(Cl)(Cl)Cl)cc1	-10.7% (inactive)
CC(C)(C)NCC(O)c1cc(Cl)c(N)c(C(F)(F)F)c1 (stereo not given)	-6.21% (inactive)
